Bioassay records from PubChem.
HT1080NT lethal: kills 2HG-producing HT-1080-NT fibrosarcoma cells; HT-1080-NT fibrosarcoma viability, CellTiter-Glo ATP luminescence, 48 h; Potency, µM (titrated, usually from 46.1 µM), usual class: cytotoxic; actives 1.6% (n = 360,000); AID 686970;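 also: NT is the 2HG producing partner of a matched IDH1 knockdown line; nearly all actives have a fitted effect of over 55% in size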
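HT-1080-NT; 750 cells/well; 5% FBS RPMI; 48 h compound, 37 degrees C; CellTiter-Glo luminescence; curve fitting and curve-class assignment.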
TDP1 cell CPT: growth inhibition of DT40 Tdp1-/-;hTDP1 cells with camptothecin (screen for TDP1 inhibitors); chicken DT40 Tdp1-/-;hTDP1 cells + 20 nM CPT, ATP luminescence, 48 h; Potency, µM (doses to about 46.2 µM), usual class: inhibitors; actives 12% (n = 420,000); AID 686979; also: nearly all actives have a fitted effect of over 55% in size
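Cell growth measured by CellTiter-Glo luminescence after a minimum 48 h, 37 C compound exposure with 20 nM CPT in Tdp1-knockout DT40 cells stably expressing hTDP1, seeded 400/well; qHTS titration format.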
DT40 TDP1 no CPT: qHTS for Inhibitors of human tyrosyl-DNA phosphodiesterase 1 (TDP1): qHTS in cells in absence of CPT | actives 15% (n = 420,000) | Potency, µM (titrated, usually from 46.2 µM), usual class: inhibitors | DT40 Tdp1-/- hTDP1 cells, no CPT, ATP luminescence, 48 h | AID 686978, 2013; also: nearly all actives have a fitted effect of over 55% in size
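Compound effects on proliferation are scored in DT40 Tdp1-/-;hTDP1 cells in the absence of CPT. ATP levels (CellTiter-Glo luminescence) are recorded after a ≥48 hr, 37 °C incubation.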
KB-V1 MDR tox: KB-V1 MDR subline cytotoxicity; KB-V1 MDR cells viability, CellTiter-Glo, 72 h; Potency, µM (top dose mostly 46.1 µM), most hits filed as cytotoxic; actives 3.4% (n = 400,000); also: nearly all actives have a fitted effect of over 60% in size
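KB-V1 cells (P-gp-expressing MDR subline of KB-3-1) in phenol-red-free DMEM with 10% FBS were exposed to library compounds over a concentration series for 72 h at 37 degrees C. Viability read by CellTiter-Glo luminescence; concentration-effect curves fitted after normalization.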
KB-3-1 tox: kills parental KB-3-1 adenocarcinoma cells | KB-3-1 viability, CellTiter-Glo ATP luminescence, 72 h | Potency, µM (doses to about 46.1 µM), usual class: cytotoxic | actives 1.4% (n = 400,000); also: nearly all actives have a fitted effect of over 60% in size
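Using CellTiter-Glo luminescence, growth of non-resistant KB-3-1 adenocarcinoma cells is assessed 72 h after pin-tool compound addition at 37 °C. Normalized responses across the concentration series yield fitted curves.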
HT1080 IDH1KD tx: kills HT-1080 cells with IDH1 knockdown; Potency, µM (titrated, usually from 46.1 µM), hits mostly cytotoxic; actives 2% (n = 360,000); HT-1080 IDH1 knockdown viability, ATP luminescence, 48 h; AID 686971
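Cytotoxicity counter-line: IDH1KD HT-1080, 48 h, CellTiter-Glo. Curves classed by r2, magnitude and activity.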
Numbers stand for hits; n = inactive; u = inconclusive; x = not tested or not shown; [ ] = dose if it differs, or a comment. Most compounds without a hit are left out; they make up all but 19% or so of the library. Calls follow the shape of the dose curve; as a rule, active = well fitted curve in the direction sought with a large enough effect; inconclusive = small, poorly fitted or top-dose-only effect, or another doubt; inactive = no such curve, though single readings can be large; an effect the other way counts as inactive or inconclusive.

SMILES	HT1080NT lethal	TDP1 cell CPT	DT40 TDP1 no CPT	KB-V1 MDR tox	KB-3-1 tox	HT1080 IDH1KD tx
O=C(N/N=C/C(Br)=C/c1ccccc1)C1CC1	n	8.2µM	13µM	u	n	n
NC(=O)C1CN(C(=O)c2cccc(S(=O)(=O)N3CCc4ccccc43)c2)c2ccccc2O1 (stereo not drawn)	n	u	u	n	n	n
Cc1ccsc1C(=O)C1CCCN(Cc2cccn2-c2ccc(Cl)cn2)C1 (stereo not drawn)	u	23µM	26µM	u	n	u
COC(=O)c1cccc(F)c1C(=O)c1cccc2ccccc12	n	n	n	n	n	n
CCOc1ccc(N2CC(c3nc4ccccc4n3CCOc3ccc(CC)cc3)CC2=O)cc1 (stereo not drawn)	x	u	u	n	n	x
CC1(C)C(=O)NC(=O)N1Cc1ccccc1	n	n	n	u	n	n
Cc1cccc(C)c1NC(=S)N/N=C/c1ccc(OCCC(C)C)cc1	n	9.2µM	7.31µM	u	u	n
Cc1cc(NC(=O)C2CC(=O)N(c3ccccc3Cl)C2)no1 (stereo not drawn)	n	n	n	n	n	n
COc1ccc(-c2c(=O)n(OCc3ccccc3[N+](=O)[O-])c3ccccc3[n+]2[O-])c(OC)c1	n	u	18µM	n	n	n
Cc1ccc(C(=O)NCC(c2cccs2)S(=O)(=O)c2cccs2)cc1 (stereo not drawn)	x	21µM	9.2µM	u	21µM	x
CCOC(=O)c1sc2ncn(CC(=O)Nc3ccc(C)cc3C)c(=O)c2c1C	x	n	n	u	n	x
O=C(Nc1cccc(S(=O)(=O)Nc2ccccc2Cl)c1)c1ccc(Cl)nc1	n	11.6µM	14.6µM	2.59µM	5.17µM	n
CCN1CCN(C(=O)c2cnn(-c3ncc4c(n3)-c3ccccc3CCC4)c2COC)CC1	x	n	n	x	x	x
COc1ccc(CCNC(=O)[C@H](CC(C)C)NC(=O)N2CCn3c2nc2ccccc23)cc1OC	n	n	u	n	n	n
CN1CCC(N(C)C(=O)/C(C#N)=C/c2ccccc2)CC1	n	n	n	u	n	n
O=C(O)CN1C2=NCCCN2c2ccccc21	n	n	n	n	n	n
CCOC(=O)C1CCCN1C(=O)C1(NC(C)=O)CCCC1 (stereo not drawn)	n	n	n	n	n	n
O=C(CSc1ncccc1-c1nc2ccccc2[nH]1)N1CCCCC1	n	u	u	5.2µM	n	n
O=C(Nc1cccc(-c2nc3ccccc3o2)c1)c1ccc(N2C(=O)C3C4C=CC(C4)C3C2=O)cc1 (stereo not drawn)	n	7.3µM	8.2µM	u	n	u
CC1CN(S(=O)(=O)c2cccc(C(=O)Nc3ccc4c(c3)CCC4)c2)CC(C)O1 (stereo not drawn)	n	1.2µM	1.2µM	u	n	n
CCc1cccc2c(-c3ccccc3)nc(SCC(=O)Nc3ccccc3OC)nc12	x	u	18.4µM	x	x	x
COc1ccc(/C=N\NC(=O)COc2ccccc2)c(C(=O)O)c1OC	n	n	n	n	n	n
Cc1noc(C)c1NC(=O)Nc1ccc2c(c1)C(=O)N([C@H](C)CO)C[C@H](C)[C@H](CN(C)C(=O)NC1CCCCC1)OCCCC[C@@H](C)O2	n	n	n	n	n	n
CCOc1ccc(NCc2cccn2-c2nnc(N3CCC(C(=O)NCCCN4CC(C)CC(C)C4)CC3)s2)cc1 (stereo not drawn)	21µM	u	u	n	n	u
O=C(Oc1ccccc1F)c1nc(SCc2ccc(F)cc2)ncc1Cl	x	n	n	x	x	x
SMILES	HT1080NT lethal	TDP1 cell CPT	DT40 TDP1 no CPT	KB-V1 MDR tox	KB-3-1 tox	HT1080 IDH1KD tx
O=C(Cn1c(=O)n(Cc2nc(-c3ccccc3)no2)c(=O)c2ccccc21)Nc1cccc(C(F)(F)F)c1	x	u	20.6µM	u	u	x
CCOC(=O)C(C)Oc1cccc2c(=O)n(CC(=O)Nc3ccc4c(c3)OCCO4)ccc12 (stereo not drawn)	n	n	n	n	n	n
O=C(c1ccc(COc2ccccc2Cl)o1)N1CCN(c2ccccc2)CC1	n	u	29µM	n	n	u
COc1ccc(C(=O)Nc2ccc(-n3nncc3-c3ccc(OC)c(OC)c3)cc2)cc1	x	20.6µM	20.6µM	x	x	x
Cc1ncsc1CCSc1nc2ccccc2c(=O)n1C	n	u	23.1µM	n	n	n
COc1ccc(N(C(=O)c2ccc(C)cc2)S(=O)(=O)c2ccc(Cl)cc2)cc1	x	u	u	n	n	x
CCN(CC(=O)Nc1cc(S(=O)(=O)N2CCCCC2)ccc1C)Cc1ccccc1	n	21µM	18µM	u	u	u
C[C@H](CO)N1C[C@H](C)[C@@H](CN(C)C(=O)Oc2ccccc2)OCc2cn(nn2)CCCC1=O	n	n	n	n	n	n
COc1ccccc1OCC(=O)N1CCCC(Nc2ccc(C)c(C)c2)C1 (stereo not drawn)	n	u	n	x	x	n
O=C(CSc1nnc(COc2ccccc2)n1Cc1ccco1)NCc1ccco1	n	n	n	n	n	n
Cc1ccc(S(=O)(=O)c2ncccc2N)cc1	n	n	n	n	n	n
CCOC(=O)c1c(-c2ccccc2)csc1NC(=O)CSc1nc(N)cc(N)n1	n	u	8.2µM	3.3µM	6.5µM	n
Cc1c(N/N=C(\C#N)C(=O)c2ccc(Cl)cc2)c(=O)n(-c2ccccc2)n1C	u	3.66µM	3.66µM	n	3.26µM	2.59µM
CCOc1ccc(NC(=O)c2c(NC(=O)CN3CCCC3)sc3c2CCC3)cc1	n	u	12µM	x	x	n
COc1ccc(N2CCN(Cc3nc4scc(-c5ccccc5)c4c(=O)[nH]3)CC2)cc1	n	u	n	n	n	n
CC(=O)Nc1ccc2sn(-c3ccccc3)c(=O)c2c1	n	2.1µM	2.1µM	n	n	n
Cc1c(C(=O)NCc2ccc3c(c2)OCO3)cnn1-c1ncc2c(n1)-c1ccccc1CC2	x	n[9.04 µM]	n	x	x	x
Cc1cc(C)n(-c2nc(SCC(=O)Nc3nccs3)c3c4c(sc3n2)COC(C)(C)C4)n1	n	u	23µM	u	n	n[9.24 µM]
CCOC(=O)Cn1c(=O)cc(C)c2ccccc21	n	8.2µM	12µM	n	n	n
COc1ccc(C(CNC(=O)c2oc3ccccc3c2C)N2CCCC2)cc1 (stereo not drawn)	n	20.6µM	u	u	n	n
COc1ccccc1NC(=O)c1c(-c2ccc(C)cc2)nnc2ccccc12	x	18µM	u	n	n	x
COc1ccccc1OCC(O)Cn1c(=N)n(CCN2CCCCC2)c2ccccc21 (stereo not drawn)	u	u	16µM	n	u	u
COc1cc2c(cc1OC)C1=C(C#N)CC/C(=N\S(=O)(=O)c3cccc(Cl)c3)N1CC2	n	n	n	16µM	u	u
